Test in all cases: DAPPL (digital affinity profiling via proximity ligation, sequencing); 10 mM Tris-HCl pH 7.5, 50 mM NaCl, 1 mM DTT, 4% glycerol, room temperature, 30 min; GST-TFs on glutathione beads, 16-mer random dsDNA library, 0.1% formaldehyde crosslink after washing; high values mean tight binding
The target of one assay is T1, FEV (Homo sapiens, UniProt Q99581 1-238).
T1 sequence: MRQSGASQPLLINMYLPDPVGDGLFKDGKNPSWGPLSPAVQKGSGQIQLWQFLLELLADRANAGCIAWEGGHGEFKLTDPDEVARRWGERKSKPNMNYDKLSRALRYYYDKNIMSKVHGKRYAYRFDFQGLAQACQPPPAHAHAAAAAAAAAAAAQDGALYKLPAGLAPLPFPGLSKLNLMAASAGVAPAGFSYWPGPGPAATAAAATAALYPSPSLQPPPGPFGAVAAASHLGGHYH
To be noted: protein: recombinant; tags: N-terminal GST; dsDNA, one strand shown. In outline: (§1)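 Binding signal is each hexamer's read frequency for a factor divided by its frequency in the tag-only sample. The factors were GST-fused human transcription factors from yeast, captured on glutathione beads, DNA-barcoded and pooled with that sample. Pools were incubated with 200 nmole of a random double-stranded 16-mer DNA library in Tris/NaCl/DTT/glycerol buffer at room temperature for 30 min, then washed, crosslinked with 0.1% formaldehyde, proximity-ligated with BsaI/T4 ligase (1 h, 37 °C), PCR-amplified and sequenced on an Illumina NextSeq500.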

The target in another assay is ETV5 (Homo sapiens, UniProt P41161 1-510). The note with it: protein: recombinant; tags: N-terminal GST; dsDNA, one strand shown. In outline:
as §1

The next assay has as its target HSF1 (Homo sapiens, UniProt Q00613 1-529). To be noted: protein: recombinant; tags: N-terminal GST; chain copies: 3; dsDNA, one strand shown. The method, boiled down: as §1
The next assay deals with T2, SPIC (Homo sapiens, UniProt Q8N5J4 1-248).
T2 sequence: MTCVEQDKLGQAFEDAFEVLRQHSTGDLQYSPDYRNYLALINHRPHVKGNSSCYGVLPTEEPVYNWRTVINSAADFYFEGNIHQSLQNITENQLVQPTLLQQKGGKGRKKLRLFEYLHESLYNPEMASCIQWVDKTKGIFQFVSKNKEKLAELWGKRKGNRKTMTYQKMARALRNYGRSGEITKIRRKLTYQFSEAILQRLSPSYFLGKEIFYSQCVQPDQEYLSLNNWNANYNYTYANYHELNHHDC
The note with it: protein: recombinant; tags: N-terminal GST; dsDNA, one strand shown. The method, boiled down: as §1

The target in the next assay is ELF4 (Homo sapiens, UniProt Q99607 1-663). The note with it: protein: recombinant; tags: N-terminal GST; dsDNA, one strand shown. In outline: as §1
ELF4, sequence (Q99607 whole entry): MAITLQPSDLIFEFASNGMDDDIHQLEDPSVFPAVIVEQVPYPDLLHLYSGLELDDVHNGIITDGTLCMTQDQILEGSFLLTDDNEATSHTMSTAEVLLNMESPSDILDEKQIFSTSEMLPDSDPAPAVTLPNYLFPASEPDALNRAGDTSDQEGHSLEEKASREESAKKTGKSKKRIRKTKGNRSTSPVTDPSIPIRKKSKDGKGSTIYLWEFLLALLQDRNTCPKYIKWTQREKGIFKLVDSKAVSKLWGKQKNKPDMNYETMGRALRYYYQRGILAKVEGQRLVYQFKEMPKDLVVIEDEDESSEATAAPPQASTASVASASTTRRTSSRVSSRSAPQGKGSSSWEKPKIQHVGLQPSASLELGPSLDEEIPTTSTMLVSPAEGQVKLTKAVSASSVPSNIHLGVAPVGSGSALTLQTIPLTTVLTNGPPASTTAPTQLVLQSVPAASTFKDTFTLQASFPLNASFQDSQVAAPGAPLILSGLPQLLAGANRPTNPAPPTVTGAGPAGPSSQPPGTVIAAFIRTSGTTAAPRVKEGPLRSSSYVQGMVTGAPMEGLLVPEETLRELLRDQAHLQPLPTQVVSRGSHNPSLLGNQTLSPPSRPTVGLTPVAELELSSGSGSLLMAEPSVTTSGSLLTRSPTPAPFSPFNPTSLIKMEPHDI
The target of another assay is T3, ELK4 (Homo sapiens, UniProt P28324-2 1-405).
T3 sequence: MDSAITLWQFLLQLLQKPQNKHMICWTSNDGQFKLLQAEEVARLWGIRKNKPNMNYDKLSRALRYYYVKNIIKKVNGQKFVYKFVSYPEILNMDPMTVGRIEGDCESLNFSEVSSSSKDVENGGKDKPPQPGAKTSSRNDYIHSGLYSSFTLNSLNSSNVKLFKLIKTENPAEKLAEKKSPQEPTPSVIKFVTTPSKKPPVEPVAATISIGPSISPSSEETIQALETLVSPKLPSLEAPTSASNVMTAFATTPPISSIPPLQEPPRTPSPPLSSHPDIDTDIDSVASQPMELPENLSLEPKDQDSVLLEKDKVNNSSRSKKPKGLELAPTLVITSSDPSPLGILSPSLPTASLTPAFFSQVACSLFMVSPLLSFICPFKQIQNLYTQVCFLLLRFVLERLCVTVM
To be noted: protein: recombinant; tags: N-terminal GST; dsDNA, one strand shown. In outline:
as §1

The target of the next assay is T4, ETV2 (Homo sapiens, UniProt O00321 1-342).
T4 sequence: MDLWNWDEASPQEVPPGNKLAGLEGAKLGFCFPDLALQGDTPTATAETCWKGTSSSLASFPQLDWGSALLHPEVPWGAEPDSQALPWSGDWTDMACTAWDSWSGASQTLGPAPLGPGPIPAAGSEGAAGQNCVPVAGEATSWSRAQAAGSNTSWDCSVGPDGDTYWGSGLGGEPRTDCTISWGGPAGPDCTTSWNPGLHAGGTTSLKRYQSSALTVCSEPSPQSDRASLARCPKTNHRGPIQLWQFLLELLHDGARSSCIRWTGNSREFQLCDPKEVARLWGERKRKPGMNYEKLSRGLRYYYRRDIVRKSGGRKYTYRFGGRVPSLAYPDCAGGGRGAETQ
To be noted: protein: recombinant; tags: N-terminal GST; dsDNA, one strand shown. In outline:
as §1

The target of a further assay is T5, ELF3 (Homo sapiens, UniProt P78545 1-371).
T5 sequence: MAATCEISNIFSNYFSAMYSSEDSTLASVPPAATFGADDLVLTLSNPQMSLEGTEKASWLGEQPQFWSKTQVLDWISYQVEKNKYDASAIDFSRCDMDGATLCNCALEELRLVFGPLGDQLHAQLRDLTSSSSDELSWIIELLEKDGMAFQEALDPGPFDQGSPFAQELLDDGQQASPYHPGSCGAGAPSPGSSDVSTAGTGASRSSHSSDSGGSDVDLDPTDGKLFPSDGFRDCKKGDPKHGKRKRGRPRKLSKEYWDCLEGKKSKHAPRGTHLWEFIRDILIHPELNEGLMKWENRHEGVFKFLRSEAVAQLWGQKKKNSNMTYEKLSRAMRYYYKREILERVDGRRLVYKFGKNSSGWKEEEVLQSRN
To be noted: protein: recombinant; tags: N-terminal GST; dsDNA, one strand shown. The method, boiled down:
as §1

The target in the next assay is CRX (Homo sapiens, UniProt O43186 1-299). To be noted: protein: recombinant; tags: N-terminal GST; dsDNA, one strand shown. In outline:
as §1

The target of another assay is ETV1 (Homo sapiens, UniProt P50549 1-477). To be noted: protein: recombinant; tags: N-terminal GST; dsDNA, one strand shown. The method, boiled down:
as §1

A further assay deals with T6, ERF (Homo sapiens, UniProt P50548 1-548).
T6 sequence: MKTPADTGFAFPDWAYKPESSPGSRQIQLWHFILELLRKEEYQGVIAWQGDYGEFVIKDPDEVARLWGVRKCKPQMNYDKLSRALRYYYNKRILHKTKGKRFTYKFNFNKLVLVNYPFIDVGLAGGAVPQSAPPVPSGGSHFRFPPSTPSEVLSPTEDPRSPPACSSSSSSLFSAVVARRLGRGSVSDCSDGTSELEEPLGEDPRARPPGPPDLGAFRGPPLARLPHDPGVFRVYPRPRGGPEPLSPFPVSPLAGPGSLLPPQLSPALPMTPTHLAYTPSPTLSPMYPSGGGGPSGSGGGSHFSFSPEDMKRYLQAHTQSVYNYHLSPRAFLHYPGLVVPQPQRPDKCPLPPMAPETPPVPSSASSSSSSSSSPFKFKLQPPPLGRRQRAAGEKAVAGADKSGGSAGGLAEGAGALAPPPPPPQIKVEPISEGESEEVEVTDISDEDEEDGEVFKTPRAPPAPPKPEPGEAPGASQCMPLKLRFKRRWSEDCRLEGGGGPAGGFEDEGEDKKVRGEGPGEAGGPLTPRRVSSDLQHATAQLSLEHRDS
To be noted: protein: recombinant; tags: N-terminal GST; dsDNA, one strand shown. The method, boiled down: as §1

A further assay has as its target T7, ETV3L (Homo sapiens, UniProt Q6ZN32 1-361).
T7 sequence: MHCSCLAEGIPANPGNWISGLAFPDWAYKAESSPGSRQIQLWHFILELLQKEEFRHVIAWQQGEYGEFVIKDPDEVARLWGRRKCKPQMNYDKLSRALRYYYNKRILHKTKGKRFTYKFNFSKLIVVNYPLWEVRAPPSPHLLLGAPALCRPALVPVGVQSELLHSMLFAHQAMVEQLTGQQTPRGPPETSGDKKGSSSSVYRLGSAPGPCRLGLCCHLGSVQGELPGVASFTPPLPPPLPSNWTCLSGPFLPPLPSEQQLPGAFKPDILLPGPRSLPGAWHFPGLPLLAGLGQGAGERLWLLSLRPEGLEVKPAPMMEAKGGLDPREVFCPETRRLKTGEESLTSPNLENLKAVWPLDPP
To be noted: protein: recombinant; tags: N-terminal GST; dsDNA, one strand shown. In outline: as §1

Another assay addresses T8, ETS2 (Homo sapiens, UniProt P15036 1-469).
T8 sequence: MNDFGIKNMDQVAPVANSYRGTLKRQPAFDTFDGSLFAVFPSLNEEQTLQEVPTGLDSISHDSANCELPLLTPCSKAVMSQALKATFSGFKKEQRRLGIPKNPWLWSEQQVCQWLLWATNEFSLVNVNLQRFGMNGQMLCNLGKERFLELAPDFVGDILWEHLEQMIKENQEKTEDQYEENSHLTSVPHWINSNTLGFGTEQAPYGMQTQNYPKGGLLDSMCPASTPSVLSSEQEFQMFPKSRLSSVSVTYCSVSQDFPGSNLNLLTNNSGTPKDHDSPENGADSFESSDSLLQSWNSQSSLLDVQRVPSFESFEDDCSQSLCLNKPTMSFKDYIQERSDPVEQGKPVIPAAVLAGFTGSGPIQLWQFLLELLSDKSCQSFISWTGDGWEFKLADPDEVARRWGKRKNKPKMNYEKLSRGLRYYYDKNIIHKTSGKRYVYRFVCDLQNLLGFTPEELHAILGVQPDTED
To be noted: protein: recombinant; tags: N-terminal GST; dsDNA, one strand shown. The method, boiled down: as §1

Another assay concerns the target T9, SPDEF (Homo sapiens, UniProt O95238 1-335).
T9 sequence: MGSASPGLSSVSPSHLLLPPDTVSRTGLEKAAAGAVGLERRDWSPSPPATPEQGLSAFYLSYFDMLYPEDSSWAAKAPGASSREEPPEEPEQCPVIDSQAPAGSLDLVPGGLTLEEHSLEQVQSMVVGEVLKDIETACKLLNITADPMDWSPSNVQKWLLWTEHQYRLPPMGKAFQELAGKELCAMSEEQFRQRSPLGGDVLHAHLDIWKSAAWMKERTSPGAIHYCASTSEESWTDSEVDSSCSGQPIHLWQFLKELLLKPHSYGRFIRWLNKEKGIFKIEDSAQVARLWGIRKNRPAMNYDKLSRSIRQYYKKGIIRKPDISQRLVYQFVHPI
The note with it: protein: recombinant; tags: N-terminal GST; dsDNA, one strand shown. The method, boiled down:
as §1

In a further assay the target is T10, ETV7 (Homo sapiens, UniProt Q9Y603 1-341).
T10 sequence: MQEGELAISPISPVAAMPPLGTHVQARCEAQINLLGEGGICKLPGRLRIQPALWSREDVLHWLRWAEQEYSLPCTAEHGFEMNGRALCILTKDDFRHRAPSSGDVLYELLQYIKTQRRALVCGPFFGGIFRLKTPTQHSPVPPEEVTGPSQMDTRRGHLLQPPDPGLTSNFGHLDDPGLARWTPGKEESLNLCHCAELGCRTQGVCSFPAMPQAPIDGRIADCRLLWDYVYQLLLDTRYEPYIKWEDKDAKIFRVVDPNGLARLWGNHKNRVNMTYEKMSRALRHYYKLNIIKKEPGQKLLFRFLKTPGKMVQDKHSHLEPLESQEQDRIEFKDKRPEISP
The note with it: protein: recombinant; tags: N-terminal GST; dsDNA, one strand shown. In outline:
as §1

In the next assay the target is T11, ELF5 (Homo sapiens, UniProt Q9UKW6-2 1-255).
T11 sequence: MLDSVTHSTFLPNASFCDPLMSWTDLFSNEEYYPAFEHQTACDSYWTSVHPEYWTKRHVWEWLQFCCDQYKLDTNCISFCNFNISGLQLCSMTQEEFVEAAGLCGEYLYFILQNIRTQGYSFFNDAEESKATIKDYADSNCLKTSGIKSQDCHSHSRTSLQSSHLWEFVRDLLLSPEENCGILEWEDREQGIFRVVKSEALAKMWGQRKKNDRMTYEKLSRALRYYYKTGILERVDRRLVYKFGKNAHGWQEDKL
The note with it: protein: recombinant; tags: N-terminal GST; dsDNA, one strand shown. The method, boiled down: as §1

For the next assay, the target named is T12, ETV3 (Homo sapiens, UniProt P41162-2 1-143).
T12 sequence: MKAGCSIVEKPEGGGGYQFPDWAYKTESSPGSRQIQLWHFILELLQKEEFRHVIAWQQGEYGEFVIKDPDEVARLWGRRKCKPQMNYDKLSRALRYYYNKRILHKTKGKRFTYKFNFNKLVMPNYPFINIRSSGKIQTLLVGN
The note with it: protein: recombinant; tags: N-terminal GST; dsDNA, one strand shown. The method, boiled down:
as §1

Another assay has as its target ETV6 (Homo sapiens, UniProt P41212 1-452). The note with it: protein: recombinant; tags: N-terminal GST; dsDNA, one strand shown. The method, boiled down:
as §1

CRX, sequence (O43186 whole entry): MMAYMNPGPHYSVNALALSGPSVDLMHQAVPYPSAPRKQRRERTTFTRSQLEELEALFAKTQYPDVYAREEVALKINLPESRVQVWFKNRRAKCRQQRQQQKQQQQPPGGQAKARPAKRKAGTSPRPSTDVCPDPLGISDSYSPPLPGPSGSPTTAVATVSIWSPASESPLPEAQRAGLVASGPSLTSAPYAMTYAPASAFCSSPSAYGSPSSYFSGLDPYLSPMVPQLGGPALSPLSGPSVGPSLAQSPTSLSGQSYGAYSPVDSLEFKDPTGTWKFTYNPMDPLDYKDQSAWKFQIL
ETV5, sequence (P41161 whole entry): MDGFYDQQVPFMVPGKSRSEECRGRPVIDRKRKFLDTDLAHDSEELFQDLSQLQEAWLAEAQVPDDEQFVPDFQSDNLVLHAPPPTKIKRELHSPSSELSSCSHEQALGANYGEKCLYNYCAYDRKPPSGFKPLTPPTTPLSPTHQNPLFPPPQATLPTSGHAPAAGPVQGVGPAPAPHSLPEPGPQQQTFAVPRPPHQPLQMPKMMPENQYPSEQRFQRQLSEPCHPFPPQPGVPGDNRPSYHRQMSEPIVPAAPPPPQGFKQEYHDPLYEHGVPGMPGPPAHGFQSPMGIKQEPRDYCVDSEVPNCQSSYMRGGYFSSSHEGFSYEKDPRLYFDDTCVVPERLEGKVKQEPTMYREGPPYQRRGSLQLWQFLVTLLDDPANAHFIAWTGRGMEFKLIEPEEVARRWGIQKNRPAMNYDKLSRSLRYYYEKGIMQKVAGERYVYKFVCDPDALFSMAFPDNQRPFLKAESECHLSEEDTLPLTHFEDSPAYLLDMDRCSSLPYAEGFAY
ETV1, sequence (P50549 whole entry): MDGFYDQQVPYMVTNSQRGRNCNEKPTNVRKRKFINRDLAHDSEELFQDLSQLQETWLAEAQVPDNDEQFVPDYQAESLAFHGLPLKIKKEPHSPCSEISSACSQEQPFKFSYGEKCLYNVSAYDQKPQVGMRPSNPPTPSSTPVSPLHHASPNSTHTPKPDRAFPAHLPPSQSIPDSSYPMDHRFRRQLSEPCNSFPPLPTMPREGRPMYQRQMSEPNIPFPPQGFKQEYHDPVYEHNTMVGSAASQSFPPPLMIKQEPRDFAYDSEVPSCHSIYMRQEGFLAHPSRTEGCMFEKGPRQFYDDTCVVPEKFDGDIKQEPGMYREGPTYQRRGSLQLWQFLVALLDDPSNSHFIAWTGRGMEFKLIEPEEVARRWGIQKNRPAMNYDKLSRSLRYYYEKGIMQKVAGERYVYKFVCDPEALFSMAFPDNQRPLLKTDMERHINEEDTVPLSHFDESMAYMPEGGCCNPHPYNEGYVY
HSF1, sequence (Q00613 whole entry): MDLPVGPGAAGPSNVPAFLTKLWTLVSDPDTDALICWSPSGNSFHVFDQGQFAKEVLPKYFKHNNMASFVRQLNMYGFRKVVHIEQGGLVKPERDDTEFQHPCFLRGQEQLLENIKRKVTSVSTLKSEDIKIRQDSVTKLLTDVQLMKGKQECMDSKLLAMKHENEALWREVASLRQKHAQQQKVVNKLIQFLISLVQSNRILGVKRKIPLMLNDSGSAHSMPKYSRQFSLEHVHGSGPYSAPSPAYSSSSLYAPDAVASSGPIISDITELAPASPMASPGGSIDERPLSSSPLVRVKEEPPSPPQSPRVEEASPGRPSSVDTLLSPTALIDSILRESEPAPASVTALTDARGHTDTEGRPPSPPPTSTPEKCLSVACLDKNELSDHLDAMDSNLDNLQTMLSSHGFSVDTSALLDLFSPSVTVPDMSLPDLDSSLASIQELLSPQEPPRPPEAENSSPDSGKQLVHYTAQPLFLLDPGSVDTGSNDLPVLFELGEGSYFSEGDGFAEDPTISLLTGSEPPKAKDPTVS
ETV6, sequence (P41212 whole entry): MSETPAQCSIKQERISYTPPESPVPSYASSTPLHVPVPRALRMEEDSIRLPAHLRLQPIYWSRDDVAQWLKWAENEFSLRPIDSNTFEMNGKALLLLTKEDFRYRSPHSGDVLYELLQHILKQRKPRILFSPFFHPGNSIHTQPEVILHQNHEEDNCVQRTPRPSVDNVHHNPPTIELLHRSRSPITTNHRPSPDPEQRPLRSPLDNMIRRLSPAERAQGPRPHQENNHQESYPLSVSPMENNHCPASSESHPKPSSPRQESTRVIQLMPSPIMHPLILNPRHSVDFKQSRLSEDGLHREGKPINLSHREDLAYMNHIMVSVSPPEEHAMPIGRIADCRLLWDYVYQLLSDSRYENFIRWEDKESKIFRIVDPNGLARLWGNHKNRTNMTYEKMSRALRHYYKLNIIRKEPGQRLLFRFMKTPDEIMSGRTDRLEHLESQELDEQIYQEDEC

With TTACAG, the binding signal in the assay with FEV was 1.14 fold enrichment (6-mer frequency, TF over GST control); with ETV5, 1.2 fold enrichment (6-mer frequency, TF over GST control); in the assay with HSF1, 1.44 fold enrichment (6-mer frequency, TF over GST control); with SPIC, 1.3 fold enrichment (6-mer frequency, TF over GST control); in the assay with ELF4 it was 1.26 fold enrichment (6-mer frequency, TF over GST control); with ELK4 it was 1.37 fold enrichment (6-mer frequency, TF over GST control). Besides, the binding signal in the assay with ETV2 is 1.14 fold enrichment (6-mer frequency, TF over GST control); with ELF3 it was 1.38 fold enrichment (6-mer frequency, TF over GST control); with CRX, 1.85 fold enrichment (6-mer frequency, TF over GST control); with ETV1 it was 1.2 fold enrichment (6-mer frequency, TF over GST control); in the assay with ERF, 1.32 fold enrichment (6-mer frequency, TF over GST control); with ETV3L, 1.22 fold enrichment (6-mer frequency, TF over GST control). The binding signal with ETS2 was 1.21 fold enrichment (6-mer frequency, TF over GST control); with SPDEF it was 1.18 fold enrichment (6-mer frequency, TF over GST control); with ETV7, 1.22 fold enrichment (6-mer frequency, TF over GST control); with ELF5, 1.16 fold enrichment (6-mer frequency, TF over GST control); with ETV3, 1.16 fold enrichment (6-mer frequency, TF over GST control); with ETV6, 1.19 fold enrichment (6-mer frequency, TF over GST control).

Source of the values: paper PMC7862700, “An all-to-all approach to the identification of sequence-specific readers for epigenetic DNA modifications on cytosine”.
